The target of test [1] is Luciferin 4-monooxygenase (Photinus pyralis) (UniProt P08659). Nature of the test: qHTS assay to identify small molecule inhibitors of firefly luciferase (AID 1224835). Further: nearly all actives have a fitted effect of over 25% in size. Further: potency means the concentration at half of the fitted maximal effect. The method in brief: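 Quantitative HTS format; KM concentrations of both substrates. Purified P. pyralis FLuc activity quantified from luminescence images.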
Test [2] can be described thus: qHTS assay to identify small molecule agonists of the constitutive androstane receptor (CAR) signaling pathway - cell viability counter screen (AID 1224836). Further: nearly all actives have a fitted effect of over 45% in size. The method in brief: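 HepG2-CYP2B6-hCAR, 2500 cells/well, 4 h pre-incubation; cpd 15 conc + PK11195 0.75 uM final; 23 h, 37 C/5% CO2; CellTiter-Fluor, fluorescence.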
Test [3] is described as follows: qHTS assay to identify small molecule antagonists of the constitutive androstane receptor (CAR) signaling pathway - cell viability counter screen (AID 1224837). Further: nearly all actives have a fitted effect of over 45% in size. The essentials: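 HepG2-CYP2B6-hCAR cells, 2500/well, 4 hr pre-incubation; compound titration, 15 conc.; CITCO 50 nM final; 23 hr, 37 C/5% CO2; CellTiter-Fluor, fluorescence intensity.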
On the technique in general: Quantitative high-throughput screening tests each substance at several concentrations.

Test [4] is described as follows: qHTS assay to identify small molecule antagonists of the estrogen related receptor signaling pathway with the pleiotropic PPARgamma coactivator (PGC) from Tox21 10K library - cell viability counter screen (AID 1224840; active means well fitted cell-killing curve with a large enough effect in the repeat runs, not every such curve was filed as active; further: nearly all actives have a fitted effect of over 40% in size). The method in brief:
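PGC/ERR cells, 2,000/well; 6 h pre-incubation 37 C/5% CO2; cpd in DMSO via pin tool; 17.5 h 37 C; CellTiter-Fluor, 30 min; fluorescence.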

The nature of test [5]: qHTS assay to identify small molecule antagonists of the estrogen related receptor signaling pathway with the pleiotropic PPARgamma coactivator (PGC) from Tox21 10K library (AID 1224841; call rule not given here; further: actives are mostly falling curves and most rising ones were filed inactive; nearly all actives have a fitted effect of over 50% in size). The method in brief: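 PGC/ERR cell line, 2,000 cells/well; 6 h pre-incubation 37 C/5% CO2; compounds (DMSO) pinned in; 18 h, 37 C; One-Glo, 30 min RT; luminescence.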
Test [6] can be described thus: qHTS assay to identify small molecule agonists of the estrogen related receptor signaling pathway with the pleiotropic PPARgamma coactivator (PGC) from Tox21 10K library (AID 1224842). Further: nearly all actives have a fitted effect of over 15% in size. The method in brief: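 PGC/ERR reporter cells (NTP line) were seeded 2,000 per well, rested 6 h at 37 C/5% CO2, then pin-dosed with compounds in DMSO for 18 h at 37 C; luciferase read by One-Glo luminescence after 30 min at room temperature.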

Test [7] can be described thus: qHTS assay to identify small molecule agonists of the hypoxia (HIF-1) signaling pathway - cell viability counter screen (AID 1224844; calls by dose curve; further: nearly all actives have a fitted effect of over 50% in size; further: potency means the concentration at half of the fitted maximal effect). The essentials:
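ME-180 HRE-bla cells, 2,000/well, 0.5% dialyzed FBS; 5 hr settle, 17 hr compound at 37C/5% CO2; CCF4-AM reporter read first, then CellTiter-Glo luminescence after 30 min RT.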

Test [8] can be described thus: qHTS assay to identify small molecule agonists of the hypoxia (HIF-1) signaling pathway (AID 1224846; active means well fitted activation curve with a large enough effect in the signal ratio in the repeat runs, not every such curve was filed as active; the % refers to the signal ratio). The essentials:
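Cell line: CellSensor HRE-bla ME-180; 2,000 cells/well; 0.5% dialyzed FBS; 5 h preincubation; DMSO compound pin transfer; 17 h, 37C, 5% CO2; CCF4-AM added; bla FRET signal scored for activation.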

A short description of test [9]: qHTS assay to identify small molecule antagonists of the estrogen related receptor (ERR) signaling pathway from Tox21 library (AID 1224848). Further: nearly all actives have a fitted effect of over 50% in size. The essentials: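 Cells: ERR line, 2,000/well; 6 h preincubation 37 C/5% CO2. Cpd in DMSO via pin tool; 18 h, 37 C. ONE-Glo, 30 min RT, luminescence.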
Test [10] in a line: qHTS assay to identify small molecule agonists of the estrogen related receptor (ERR) signaling pathway from Tox21 library (AID 1224849; calls by dose curve; further: nearly all actives have a fitted effect of over 15% in size). Particulars: ERR reporter cell line, ONE-Glo luciferase, 18 h; at 92.4 µM (top of the series). The method in brief:
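ERR cells, 6 h pre-incubation 37 C/5% CO2; cpd in DMSO pinned; 18 h 37 C; ONE-Glo added, 30 min RT; luminescence read. Agonist mode, qHTS.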

The nature of test [11]: qHTS RealTime-Glo MT Cell Viability Assay in HepG2 cells - 24 hour (AID 1224867). Further: nearly all actives have a fitted effect of over 50% in size. Further: potency means the concentration at half of the fitted maximal effect. The method in brief:
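HepG2 suspension premixed with RealTime-Glo reagents is plated at 600 cells per well and left 5 h at 37 C/5% CO2. Compounds in DMSO then go in, and bioluminescence reflecting viable cell number is recorded over 40 h.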

Test [12] is described as follows: qHTS RealTime-Glo MT Cell Viability Assay in HEK293 cells - 32 hour (AID 1224868). Further: nearly all actives have a fitted effect of over 50% in size. Further: potency means the concentration at half of the fitted maximal effect. The method in brief: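 Reads taken at 0, 8, 16, 24, 32 and 40 h from the same wells. HEK293 cells (600/well) carried RealTime-Glo reagents from seeding, with compound added after a 5 h settle at 37 C.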
Test [13] can be described thus: qHTS RealTime-Glo MT Cell Viability Assay in HepG2 cells - 40 hour (AID 1224870). Further: nearly all actives have a fitted effect of over 50% in size. Further: potency means the concentration at half of the fitted maximal effect. The essentials:
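HepG2 cells mixed with RealTime-Glo MT reagents (NanoLuc plus cell-permeant prosubstrate) were seeded at 600 cells/well, incubated 5 h at 37 C/5% CO2, then pinned with compounds in DMSO; nonlytic luminescence tracked viability during 40 h treatment.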

Test [14] can be described thus: A CellTox Green Cytotoxicity Assay to monitor cytotoxicity in HEK293 cells - 40 hour (AID 1224871). Further: nearly all actives have a fitted effect of over 45% in size. Further: potency means the concentration at half of the fitted maximal effect. The essentials:
(§1)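 Nonlytic real-time cytotoxicity: HEK293 + CellTox Green reagent plated, 5 h preincubation, pintool compound addition (23 nL in DMSO), 37 C for 40 h, fluorescence measured at successive time points.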

Test [15] has as its target Nuclear receptor subfamily 1 group I member 3 (Homo sapiens) (UniProt Q14994). Nature of the test: qHTS assay to identify small molecule antagonists of the constitutive androstane receptor (CAR) signaling pathway (AID 1224838).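 Further: HepG2 cells stably expressing hCAR with CYP2B6 luciferase reporter stimulated by CITCO; nearly all actives have a fitted effect of over 40% in size.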 The method in brief: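 HepG2-CYP2B6-hCAR cells; 4 h pre-incubation; cpd (15 conc) + CITCO 50 nM final; 24 h, 37 C/5% CO2; ONE-Glo, luminescence.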

Test [16] has the same target. Nature of the test: qHTS assay to identify small molecule agonists of the constitutive androstane receptor (CAR) signaling pathway (AID 1224839). Further: nearly all actives have a fitted effect of over 15% in size. Further: potency means the concentration at half of the fitted maximal effect.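 On activation: HepG2 cells stably carrying human CAR and a CYP2B6 luciferase reporter.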 The essentials: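 HepG2-CYP2B6-hCAR cells, 2500/well, 4 h pre-incubation; compounds 15 conc.; PK11195 0.75 uM final; 24 h, 37 C/5% CO2; ONE-Glo luciferase read.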
The target in test [17] is Thyrotropin receptor (Homo sapiens) (UniProt P16473). Nature of the test: qHTS assay to identify small molecule agonists of the thyroid stimulating hormone receptor (TSHR) signaling pathway (AID 1224843; calls by dose curve; further: nearly all actives have a fitted effect of over 45% in size). The essentials:
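TSHR-expressing HEK293 cells (800 per well) were exposed to compounds for 30 min at room temperature. cAMP was then detected by HTRF competition with cAMP-d2 and anti-cAMP cryptate, read after 1 h at room temperature. Fifteen concentrations, triplicate.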

Test [18] in a line: qHTS assay to identify small molecule agonists of H2AX (AID 1224845; active means well fitted activation curve with a large enough effect in the signal ratio in the repeat runs, not every such curve was filed as active; the % refers to the signal ratio). The method in brief:
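Wild-type CHO-K1 cells plated overnight, then exposed 3 hr at 37C to compounds at 15 concentrations (0.76% DMSO). Lysed, then HTRF anti-pH2AX(S139)-cryptate/anti-H2AX-d2 detection after 24 hr at room temperature; emissions 665 and 620 nm.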

Test [19] is described as follows: A CellTox Green Cytotoxicity Assay to monitor cytotoxicity in HEK293 cells - 0 hour (AID 1224869). Further: nearly all actives have a fitted effect of over 50% in size. Further: potency means the concentration at half of the fitted maximal effect. The essentials:
as §1

Test [20] can be described thus: qHTS assay to identify small molecule agonists of H2AX - cell viability counter screen (AID 1224847; calls by dose curve; further: top concentration of the series differs between compounds; nearly all actives have a fitted effect of over 30% in size). The essentials: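 Cells plated first: CHO-K1, 1000 per well in 10% FBS medium, incubated overnight at 37C. Then 15-point compound titration added (final DMSO 0.76%) for 3 hr. Finally CellTiter-Glo added and luminescence read.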

Values joined by “and” are separate entries in the source; they are usually repeats but may differ in a detail not shown here. Identical values can stand only once. Results filed as inconclusive are left out. Some compounds were tested as several samples or in several runs, with calls that do not always agree. Active and inactive are the calls of the source. Unless noted, the call rests on the fitted dose curve; in most records, active means well fitted curve in the direction sought with a large enough effect in the repeat runs; inconclusive means weak or mixed curves; inactive means no such curve, though single readings can be large; an effect the other way counts as inactive or inconclusive.
On the % scale 0 is the no-effect control and ±100 the full control effect.

Chain of Luciferin 4-monooxygenase (Photinus pyralis) (P08659 whole entry, looked up): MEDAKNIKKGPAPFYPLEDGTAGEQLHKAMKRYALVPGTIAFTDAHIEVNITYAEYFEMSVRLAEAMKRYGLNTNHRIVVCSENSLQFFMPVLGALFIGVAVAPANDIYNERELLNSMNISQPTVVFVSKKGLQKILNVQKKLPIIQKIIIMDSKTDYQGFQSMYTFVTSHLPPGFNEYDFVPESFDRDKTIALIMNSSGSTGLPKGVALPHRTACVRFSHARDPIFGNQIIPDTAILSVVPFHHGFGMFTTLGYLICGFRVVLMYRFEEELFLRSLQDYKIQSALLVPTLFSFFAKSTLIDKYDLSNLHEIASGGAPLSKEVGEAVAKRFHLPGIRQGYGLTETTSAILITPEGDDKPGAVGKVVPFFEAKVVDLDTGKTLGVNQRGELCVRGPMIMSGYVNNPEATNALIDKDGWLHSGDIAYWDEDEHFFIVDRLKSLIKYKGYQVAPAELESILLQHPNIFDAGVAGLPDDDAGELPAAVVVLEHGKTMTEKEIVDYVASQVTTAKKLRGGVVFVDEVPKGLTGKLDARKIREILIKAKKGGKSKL
Chain of Nuclear receptor subfamily 1 group I member 3 (Homo sapiens) (Q14994 whole entry, looked up): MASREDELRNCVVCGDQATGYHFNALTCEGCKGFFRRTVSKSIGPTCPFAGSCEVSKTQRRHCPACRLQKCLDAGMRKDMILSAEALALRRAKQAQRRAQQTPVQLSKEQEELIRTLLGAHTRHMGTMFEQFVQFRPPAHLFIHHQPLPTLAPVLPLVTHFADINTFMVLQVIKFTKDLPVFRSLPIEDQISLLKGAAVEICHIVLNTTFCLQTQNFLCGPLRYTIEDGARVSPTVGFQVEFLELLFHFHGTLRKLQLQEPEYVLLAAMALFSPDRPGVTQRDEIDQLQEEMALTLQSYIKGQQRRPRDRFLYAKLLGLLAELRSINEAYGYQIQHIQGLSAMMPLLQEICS
Chain of Thyrotropin receptor (Homo sapiens) (P16473 whole entry, looked up): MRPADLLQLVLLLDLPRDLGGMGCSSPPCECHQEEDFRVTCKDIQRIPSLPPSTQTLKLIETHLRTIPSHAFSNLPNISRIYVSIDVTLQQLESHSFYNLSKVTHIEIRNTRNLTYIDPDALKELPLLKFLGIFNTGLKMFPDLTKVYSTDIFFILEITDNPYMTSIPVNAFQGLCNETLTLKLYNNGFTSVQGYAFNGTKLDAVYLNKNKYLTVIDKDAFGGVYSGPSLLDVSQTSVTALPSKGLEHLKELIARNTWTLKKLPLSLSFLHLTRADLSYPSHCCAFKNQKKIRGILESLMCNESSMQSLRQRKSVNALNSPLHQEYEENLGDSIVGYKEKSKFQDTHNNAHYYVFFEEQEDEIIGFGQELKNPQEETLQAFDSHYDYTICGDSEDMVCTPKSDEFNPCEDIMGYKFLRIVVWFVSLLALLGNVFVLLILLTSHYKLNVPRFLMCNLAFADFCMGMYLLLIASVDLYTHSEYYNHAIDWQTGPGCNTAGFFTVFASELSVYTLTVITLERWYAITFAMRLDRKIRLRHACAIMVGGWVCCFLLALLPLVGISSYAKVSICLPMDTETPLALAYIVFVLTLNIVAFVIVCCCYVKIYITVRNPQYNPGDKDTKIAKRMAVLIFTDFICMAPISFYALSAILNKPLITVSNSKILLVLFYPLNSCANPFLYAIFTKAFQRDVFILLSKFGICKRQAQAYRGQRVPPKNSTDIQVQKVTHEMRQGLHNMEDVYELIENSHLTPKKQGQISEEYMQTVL

Take `NC=O`: the Potency result in test [1], in test [2], in test [3], in test [4], in [5] and in [6] was “inactive” in each case. The Potency entry in test [7], in [8], in test [9], in [11], in [12] and in test [13] was “inactive” in each case. Besides, the Potency entry in [14] is “inactive”. Besides, in test [10], the activity change, positive = activation was 6.78% (inactive) and -1.46% (inactive).

For `CN(C)C(=N)N=C(N)N`, the Potency entry in test [2], in [3], in [15], in test [16], in test [4] and in test [17] was “inactive” in each case. For the same compound, the Potency result in test [7], in test [8], in [11], in [12], in [19] and in test [13] was “inactive” throughout. Besides, in [14], the Potency result was “inactive”. In addition, the compound was classed as inactive in test [18].

For the compound `O=S(=O)(O)c1ccc(O)cc1`, the Potency entry in test [1], in test [2], in test [3], in test [4], in [17] and in [7] was “inactive” throughout. Further, the Potency entry in test [8], in test [11], in test [12], in test [19] and in test [13] was “inactive” throughout. In addition, the compound was classed as inactive in test [18].

Consider `CC(C)=CCCC(C)CCO` (centres undefined), for which the Potency entry in test [1], in test [2], in test [3], in test [4], in test [17] and in [7] was “inactive” each time. In addition, the Potency entry in [8], in [20], in [11], in test [12] and in test [19] was “inactive” in each case. For the same compound, in test [18], the outcome was inactive.

With `O=C(c1ccccc1)c1ccc(O)cc1O`, the Potency in [1] is 89.4 µM (active); in test [16] it was 61.1 µM (active). Further, the Potency result in test [2], in [15], in test [4], in [17], in test [7] and in [8] was “inactive” throughout. Further, the Potency result in test [20], in test [11], in test [12] and in test [13] was “inactive” throughout. Besides, the call in test [18] was inactive.

Turning to `CN1C(C(=O)Nc2ccccn2)=C(O)c2ccccc2S1(=O)=O`, the Potency result in test [2], in test [3], in test [15], in test [16], in [4] and in [17] was “inactive” in each case. The Potency entry in test [7], in test [20], in [11], in [12], in test [19] and in [14] was “inactive” throughout. Further, the compound was classed as inactive in test [18].

In the case of `CCCCOCCOCCO`, the Potency result in test [1], in [2], in test [3], in test [4], in test [17] and in test [7] was “inactive” in each case. The Potency entry in test [8], in test [20], in test [11], in test [12] and in test [19] was “inactive” in each case.

With `c1ccc2sc(SSN3CCOCC3)nc2c1`, the Potency was 22.4 µM (active) and 15.9 µM (active) in test [1]; 54.8 µM (active) and 54.9 µM (active) in test [7]; 54.9 µM (active) in [11]; 21.8 µM (active) and 43.6 µM (active) in test [12]; “inactive and 54.9 µM (active)” in test [13]; 38.8 µM (active) and 49 µM (active) in test [14]. The Potency result in test [2], in test [4], in test [5], in test [6], in [17] and in [9] was “inactive” in each case. The Potency result in [19] was “inactive”. In [10], the activity change, positive = activation was 4.82% (inactive) and -28.8% (inactive).

With `Cc1cc2nc3c(=O)[nH]c(=O)nc-3n(C[C@H](O)[C@H](O)[C@H](O)CO)c2cc1C`, the Potency entry in [1], in [15], in [16], in test [17], in [7] and in test [11] was “inactive” each time. Besides, the Potency result in [12] was “inactive”. The call in test [18] was inactive. For the same compound, the Potency in test [19] is 43.2 µM (active) and 40.5 µM (active) and 11.7 µM (active); in test [14], 43.2 µM (active) and 40.5 µM (active) and 10.4 µM (active).

Turning to `Nc1ccc(Cl)cc1Cl`, the Potency result in test [1], in test [2], in test [3], in test [4], in test [5] and in [6] was “inactive” in each case. The Potency entry in [17], in test [7], in test [8], in [20], in [9] and in test [11] was “inactive” each time. In addition, the Potency entry in test [12] and in test [19] was “inactive” in each case. The result in test [18] was inactive. Further, the activity change, positive = activation in test [10] is 1.8% (inactive).

Values taken from PubChem BioAssay (Tox21).
